# Measurements from publication PMC7862700, “An all-to-all approach to the identification of sequence-specific readers for epigenetic DNA modifications on cytosine”.
# What was measured:
# Test in all cases: DAPPL (digital affinity profiling via proximity ligation, sequencing); 10 mM Tris-HCl pH 7.5, 50 mM NaCl, 1 mM DTT, 4% glycerol, room temperature, 30 min; GST-TFs on glutathione beads, 16-mer random dsDNA library, 0.1% formaldehyde crosslink after washing; high values mean tight binding
# [1] = target: T1, FEV (Homo sapiens, UniProt Q99581 1-238); conditions: protein: recombinant; tags: N-terminal GST; dsDNA, one strand shown
# T1 sequence: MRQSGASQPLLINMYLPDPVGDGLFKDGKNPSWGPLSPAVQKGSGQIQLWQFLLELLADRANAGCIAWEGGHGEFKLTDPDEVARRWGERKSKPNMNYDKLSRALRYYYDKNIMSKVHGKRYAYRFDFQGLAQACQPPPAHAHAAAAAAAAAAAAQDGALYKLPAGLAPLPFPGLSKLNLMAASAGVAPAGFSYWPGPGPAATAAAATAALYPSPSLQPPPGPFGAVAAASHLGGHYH
# Method in brief: (§1)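 Pools of DNA-barcoded human transcription factors, expressed in yeast as GST fusions on glutathione beads and combined with a tag-only sample, were incubated with 200 nmole of a 16-mer random double-stranded DNA library. Incubation took 30 min at room temperature in Tris/NaCl/DTT/glycerol buffer and was followed by washing, 0.1% formaldehyde crosslinking, proximity ligation (BsaI/T4 ligase, 1 h, 37 °C), PCR amplification and sequencing on an Illumina NextSeq500. Binding signal is the ratio of a hexamer's read frequency for a factor to its frequency for the tag-only sample.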
# [2] = target: ETV5 (Homo sapiens, UniProt P41161 1-510); conditions: protein: recombinant; tags: N-terminal GST; dsDNA, one strand shown
# Sequence of ETV5 (P41161 whole entry): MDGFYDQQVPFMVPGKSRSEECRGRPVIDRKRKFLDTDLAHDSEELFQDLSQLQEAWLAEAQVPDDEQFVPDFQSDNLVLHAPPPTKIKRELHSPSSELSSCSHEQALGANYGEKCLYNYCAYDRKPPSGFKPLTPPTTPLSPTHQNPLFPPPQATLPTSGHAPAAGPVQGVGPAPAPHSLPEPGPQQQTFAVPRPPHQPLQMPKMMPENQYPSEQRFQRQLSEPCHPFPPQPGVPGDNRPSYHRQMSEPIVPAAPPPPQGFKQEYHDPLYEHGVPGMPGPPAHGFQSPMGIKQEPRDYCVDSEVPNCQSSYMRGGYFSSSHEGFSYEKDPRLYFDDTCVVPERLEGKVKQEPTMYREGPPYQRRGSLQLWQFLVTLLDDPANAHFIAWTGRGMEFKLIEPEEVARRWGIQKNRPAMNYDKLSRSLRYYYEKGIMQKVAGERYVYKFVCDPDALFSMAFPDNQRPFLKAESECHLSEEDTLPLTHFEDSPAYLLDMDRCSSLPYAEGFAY
# Method in brief: as §1
# [3] = target: HSF1 (Homo sapiens, UniProt Q00613 1-529); conditions: protein: recombinant; tags: N-terminal GST; chain copies: 3; dsDNA, one strand shown
# Sequence of HSF1 (Q00613 whole entry): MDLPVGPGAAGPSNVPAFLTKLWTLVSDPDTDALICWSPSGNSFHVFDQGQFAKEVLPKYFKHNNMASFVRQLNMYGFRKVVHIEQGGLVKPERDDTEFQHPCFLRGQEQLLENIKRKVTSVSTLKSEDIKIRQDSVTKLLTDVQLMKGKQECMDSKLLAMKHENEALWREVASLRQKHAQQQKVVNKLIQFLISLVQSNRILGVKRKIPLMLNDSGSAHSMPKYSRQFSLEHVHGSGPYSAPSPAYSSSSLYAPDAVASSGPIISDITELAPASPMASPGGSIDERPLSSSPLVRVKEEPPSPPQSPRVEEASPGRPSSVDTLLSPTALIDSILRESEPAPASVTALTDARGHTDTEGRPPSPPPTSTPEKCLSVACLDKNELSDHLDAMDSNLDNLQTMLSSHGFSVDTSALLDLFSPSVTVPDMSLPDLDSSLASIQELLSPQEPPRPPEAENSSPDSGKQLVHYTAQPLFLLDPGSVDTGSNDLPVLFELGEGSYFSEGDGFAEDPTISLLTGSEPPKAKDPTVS
# Method in brief: as §1
# [4] = target: T2, SPIC (Homo sapiens, UniProt Q8N5J4 1-248); conditions: protein: recombinant; tags: N-terminal GST; dsDNA, one strand shown
# T2 sequence: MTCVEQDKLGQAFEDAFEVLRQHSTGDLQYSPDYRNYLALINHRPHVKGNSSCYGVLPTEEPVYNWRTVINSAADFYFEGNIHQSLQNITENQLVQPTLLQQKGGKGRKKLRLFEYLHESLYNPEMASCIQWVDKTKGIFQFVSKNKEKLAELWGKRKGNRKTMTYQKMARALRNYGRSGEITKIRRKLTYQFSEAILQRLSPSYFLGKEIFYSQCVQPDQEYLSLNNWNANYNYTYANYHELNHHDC
# Method in brief: as §1
# [5] = target: ELF4 (Homo sapiens, UniProt Q99607 1-663); conditions: protein: recombinant; tags: N-terminal GST; dsDNA, one strand shown
# Sequence of ELF4 (Q99607 whole entry): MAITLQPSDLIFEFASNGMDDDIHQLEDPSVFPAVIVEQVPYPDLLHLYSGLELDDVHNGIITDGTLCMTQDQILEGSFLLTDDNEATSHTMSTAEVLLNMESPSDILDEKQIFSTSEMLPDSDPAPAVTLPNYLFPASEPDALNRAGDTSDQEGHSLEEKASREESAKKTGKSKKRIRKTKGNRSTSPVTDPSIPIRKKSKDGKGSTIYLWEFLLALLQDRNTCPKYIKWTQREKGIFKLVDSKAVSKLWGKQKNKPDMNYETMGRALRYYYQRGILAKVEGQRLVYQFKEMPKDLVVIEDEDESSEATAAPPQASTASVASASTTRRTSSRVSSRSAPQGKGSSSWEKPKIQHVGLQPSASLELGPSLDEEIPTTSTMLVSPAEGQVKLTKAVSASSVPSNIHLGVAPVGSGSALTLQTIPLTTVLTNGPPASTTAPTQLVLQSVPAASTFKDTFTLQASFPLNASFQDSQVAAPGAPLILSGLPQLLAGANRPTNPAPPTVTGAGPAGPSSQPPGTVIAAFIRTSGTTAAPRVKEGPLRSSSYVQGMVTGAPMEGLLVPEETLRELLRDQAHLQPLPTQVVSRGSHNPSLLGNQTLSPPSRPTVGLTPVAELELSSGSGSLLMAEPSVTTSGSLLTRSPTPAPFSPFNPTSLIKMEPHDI
# Method in brief: as §1
# [6] = target: T3, ELK4 (Homo sapiens, UniProt P28324-2 1-405); conditions: protein: recombinant; tags: N-terminal GST; dsDNA, one strand shown
# T3 sequence: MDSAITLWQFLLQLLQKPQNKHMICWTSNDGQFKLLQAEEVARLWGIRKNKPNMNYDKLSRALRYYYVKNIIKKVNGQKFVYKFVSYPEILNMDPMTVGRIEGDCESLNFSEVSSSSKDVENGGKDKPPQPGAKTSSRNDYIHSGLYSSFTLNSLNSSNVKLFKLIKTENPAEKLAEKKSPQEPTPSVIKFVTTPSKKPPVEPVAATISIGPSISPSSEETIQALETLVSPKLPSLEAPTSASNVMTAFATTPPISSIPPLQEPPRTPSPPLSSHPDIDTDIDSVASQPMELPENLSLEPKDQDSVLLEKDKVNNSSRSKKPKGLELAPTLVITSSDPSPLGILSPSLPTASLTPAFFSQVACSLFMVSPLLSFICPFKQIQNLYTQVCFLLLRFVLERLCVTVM
# Method in brief: as §1
# [7] = target: T4, ETV2 (Homo sapiens, UniProt O00321 1-342); conditions: protein: recombinant; tags: N-terminal GST; dsDNA, one strand shown
# T4 sequence: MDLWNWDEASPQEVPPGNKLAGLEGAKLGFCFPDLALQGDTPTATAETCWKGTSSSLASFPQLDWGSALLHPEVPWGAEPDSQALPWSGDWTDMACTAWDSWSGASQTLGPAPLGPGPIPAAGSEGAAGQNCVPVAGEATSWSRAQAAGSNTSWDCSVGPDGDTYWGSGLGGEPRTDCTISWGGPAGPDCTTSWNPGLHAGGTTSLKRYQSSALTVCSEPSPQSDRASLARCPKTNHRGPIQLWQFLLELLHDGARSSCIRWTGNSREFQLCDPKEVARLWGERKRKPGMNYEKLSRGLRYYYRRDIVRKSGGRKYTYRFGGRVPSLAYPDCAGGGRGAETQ
# Method in brief: as §1
# [8] = target: T5, ELF3 (Homo sapiens, UniProt P78545 1-371); conditions: protein: recombinant; tags: N-terminal GST; dsDNA, one strand shown
# T5 sequence: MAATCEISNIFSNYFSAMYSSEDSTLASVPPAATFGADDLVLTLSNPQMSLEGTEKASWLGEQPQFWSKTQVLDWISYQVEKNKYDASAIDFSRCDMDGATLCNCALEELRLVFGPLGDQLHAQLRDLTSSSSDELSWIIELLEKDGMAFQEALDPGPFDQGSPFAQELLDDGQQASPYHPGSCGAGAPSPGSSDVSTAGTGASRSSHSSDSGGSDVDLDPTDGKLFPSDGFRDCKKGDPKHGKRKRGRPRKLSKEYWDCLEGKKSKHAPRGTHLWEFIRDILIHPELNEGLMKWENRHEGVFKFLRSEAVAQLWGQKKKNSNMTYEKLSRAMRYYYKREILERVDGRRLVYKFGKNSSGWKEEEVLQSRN
# Method in brief: as §1
# [9] = target: CRX (Homo sapiens, UniProt O43186 1-299); conditions: protein: recombinant; tags: N-terminal GST; dsDNA, one strand shown
# Sequence of CRX (O43186 whole entry): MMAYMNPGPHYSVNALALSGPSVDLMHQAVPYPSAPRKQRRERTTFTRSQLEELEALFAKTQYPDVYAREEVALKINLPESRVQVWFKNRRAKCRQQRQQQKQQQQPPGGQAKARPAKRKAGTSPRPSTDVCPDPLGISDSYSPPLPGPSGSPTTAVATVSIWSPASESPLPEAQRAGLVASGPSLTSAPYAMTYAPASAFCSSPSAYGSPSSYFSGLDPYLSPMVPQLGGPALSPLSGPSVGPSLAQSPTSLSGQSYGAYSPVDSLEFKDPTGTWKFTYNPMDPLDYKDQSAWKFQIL
# Method in brief: as §1
# [10] = target: ETV1 (Homo sapiens, UniProt P50549 1-477); conditions: protein: recombinant; tags: N-terminal GST; dsDNA, one strand shown
# Sequence of ETV1 (P50549 whole entry): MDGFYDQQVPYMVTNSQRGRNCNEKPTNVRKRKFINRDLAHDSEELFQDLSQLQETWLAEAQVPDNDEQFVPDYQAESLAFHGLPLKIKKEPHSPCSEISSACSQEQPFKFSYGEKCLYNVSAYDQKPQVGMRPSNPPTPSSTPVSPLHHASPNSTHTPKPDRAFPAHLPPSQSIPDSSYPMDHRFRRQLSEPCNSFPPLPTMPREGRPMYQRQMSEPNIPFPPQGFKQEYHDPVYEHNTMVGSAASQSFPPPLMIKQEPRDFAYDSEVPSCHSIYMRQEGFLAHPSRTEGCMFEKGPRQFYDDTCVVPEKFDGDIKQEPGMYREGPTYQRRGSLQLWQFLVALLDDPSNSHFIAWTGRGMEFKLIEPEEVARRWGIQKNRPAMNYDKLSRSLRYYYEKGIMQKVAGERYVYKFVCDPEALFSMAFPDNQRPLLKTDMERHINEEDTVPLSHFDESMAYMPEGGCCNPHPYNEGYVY
# Method in brief: as §1
sequence,measurement,setting,value
CTATGC,binding signal,[1],"1.36 fold enrichment (6-mer frequency, TF over GST control)"
same,binding signal,[2],"1.38 fold enrichment (6-mer frequency, TF over GST control)"
same,binding signal,[3],"1.28 fold enrichment (6-mer frequency, TF over GST control)"
same,binding signal,[4],"1.54 fold enrichment (6-mer frequency, TF over GST control)"
same,binding signal,[5],"1.48 fold enrichment (6-mer frequency, TF over GST control)"
same,binding signal,[6],"1.38 fold enrichment (6-mer frequency, TF over GST control)"
same,binding signal,[7],"1.55 fold enrichment (6-mer frequency, TF over GST control)"
same,binding signal,[8],"1.2 fold enrichment (6-mer frequency, TF over GST control)"
same,binding signal,[9],"1.15 fold enrichment (6-mer frequency, TF over GST control)"
same,binding signal,[10],"1.55 fold enrichment (6-mer frequency, TF over GST control)"
